# Measurements reported in PubChem BioAssay.
# “And” between values parts separate entries of the source, which are not always exact repeats. Equal entries are not always repeated. The source made the active and inactive calls.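 How the source made its calls, unless noted: active means compounds whose cell count with miR-34 switched on is under 0.7 times the count with it off; inactive means the rest.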
# Assays:
# [1] = stimulators of nuclear beta-catenin in C2C12, primary screen, imaging, WNT3A-conditioned medium, mouse C2C12, NPC library (AID 1117326; in the data active means nuclear beta-catenin stimulation mostly above about 4.2%, no sharp cut-off; inactive means mostly below about 10%); conditions: stronger effect = higher value
# [2] = stimulators of insulin release from INS-1E, primary screen, cell-based, 5 mM glucose, NPC library (AID 1117329;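 active means compound raises insulin release from rat beta cells at 5 mM glucose, no numeric limit stated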); conditions: rat INS-1E insulin secretion, at 10 µM, stronger effect = higher value
# [3] = growth inhibition of GSK3B-pretreated HCT116 cells – cell-based, CellTiter-Glo, 0.2 to 20 µM (AID 1117336;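 active means compounds lowering colon cancer cell viability after pretreatment blocking the GSK3B kinase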); conditions: HCT116 viability after GSK3B inhibitor, at 20 µM, stronger effect = higher value
# [4] = inhibition of endothelial tube formation, primary screen, imaging, VEGF stimulated, CD31 staining, tube area, NPC library (AID 1117340;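 active means compound that reduces growth-factor-driven endothelial tube area in a mixed cell culture, no cutoff stated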); conditions: VEGF-stimulated ADSC/ECFC co-culture, at 10 µM, stronger effect = higher value
# [5] = glucagon-like peptide 1 release enhancers, primary assay, NCI-H716 cell line, NPC library (AID 1117341;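 active means compound raises GLP1 secretion from the human gut endocrine cells, with no numeric limit stated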); conditions: NCI-H716 cells, at 10 µM, stronger effect = higher value
# [6] = HCT116 colon cancer cell growth inhibition, primary screen, CellTiter-Glo luminescence, NPC library (AID 1117342;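 active means compounds that lower survival of HCT116 colon cancer cells in the luminescence readout, no numeric limit stated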); conditions: at 20 µM (top of the series)
# [7] = CellTiter-Glo luminescent readout of SW480 viability loss, NPC library primary (AID 1117343;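 active means compounds that lower viability of the colon cancer cells in the luminescence readout, with no numeric limit stated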); conditions: CellTiter-Glo luminescence; at 20 µM (top of the series) unless noted
# [8] = decreased DLD-1 cellular survival, CellTiter-Glo luminescent readout, NPC compound collection, primary HTS (AID 1117346;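 active means compounds that lower survival of DLD-1 colon cancer cells in the luminescence readout, no cutoff given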); conditions: DLD-1 viability, CellTiter-Glo luminescence; at 20 µM (top of the series)
# [9] = differential killing of epithelial or mesenchymal cells, primary screen, imaging, PC-3E GFP, TEM4-18 mCherry, co-culture (AID 1345086;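 active means compounds killing one labelled cell type while sparing the other, by normalised counts and ratio limits, not self-fluorescent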;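 on all read-outs here: cells exposed to compound for 72 h before imaging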;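 on red/green cell ratio (normalised): normalised mesenchymal count divided by normalised epithelial count so high means epithelial killing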); conditions: imaging cell counts, at 1 µM; for red/green cell ratio (normalised): actives lie on both sides, counts scaled to control wells, 1 = unselective
# [10] = sensitizers of A549 cells to miR-34 induction, primary screen, imaging, A549 dox-inducible miR-34, nuclei and caspase counts (AID 1347080); conditions: A549 miR-34 inducible, Hoechst nuclei count, 48 h
# [11] = survival rescue of mitochondrial mutant cells in low glucose, primary screen, MELAS cybrids, Rieske KO mouse fibroblasts, CellTiter-Glo (AID 1508586;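 active means mean z-score across replicates of 1.96 or higher in either the MELAS or the Rieske mutant cell line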;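 further: z relative to plate mean and SD of compound and empty wells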)
# [12] = target: NAD(+) hydrolase SARM1 (Homo sapiens) (UniProt Q6SZW1); assay: SARM1 TIR NADase inhibitors, cell lysate, NAD-Glo luminescence (AID 1508614;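 active means compound whose remaining NAD level is above about 45 nM, limit read from the data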); conditions: SAM-TIR HEK293T lysate NADase, at 1 µM, stronger effect = higher value
# [13] = hESC survival regulators, cell-based (AID 493140; call rule not given here;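 further: cells exposed to compounds for four days before counting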); conditions: human embryonic stem cell survival screen; stronger effect = higher value
# [14] = liver-stage malaria parasite growth inhibition, primary screen, cell-based, HepG2, luciferase luminescence, HepG2 viability (AID 624349; in the data active means parasite load remaining mostly below about 12%, no sharp cut-off; inactive means mostly above about 10%;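 further: 100% = mean of DMSO negative control wells on the same plate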); conditions: P. berghei liver stage in HepG2, luciferase luminescence, concentration not given here; parasite load remaining: stronger effect = lower value; viability: measured here: HepG2 viability without parasites
# [15] = LFS_MB_P medulloblastoma growth inhibition, cell-based, chromothripsis tumors, cisplatin or BGB combos (AID 1671449; in the data active means inhibition above about 80%;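 further: cells exposed for 96 hours; 0% = vehicle DMSO and 100% = killing by high DMSO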); conditions: LFS_MB_P medulloblastoma cells
# [16] = HDN33 neuroblastoma growth inhibition, cell-based, chromothripsis tumors, cisplatin or BGB combos (AID 1671450; in the data active means inhibition above about 80%;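 further: cells exposed to compound for four days; 0% = vehicle DMSO and 100% = cell killing by high DMSO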); conditions: HDN33 neuroblastoma cells, stronger effect = higher value
# [17] = ICB984 medulloblastoma cell growth inhibition, synergistic combos for chromothripsis tumors, cisplatin or BGB combos (AID 1671451; call rule not given here;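 further: cells exposed for 96 hours before readout; 0% = vehicle DMSO and 100% = killing by high DMSO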); conditions: ICB984 medulloblastoma cells, drug combinations, stronger effect = higher value
# [18] = HTB85 osteosarcoma cell growth inhibition, synergistic combos for chromothripsis tumors, BGB or cisplatin IC20 combos (AID 1671453; in the data active means inhibition above about 80%;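 further: cells exposed for 96 hours before readout; 0% = vehicle DMSO and 100% = high DMSO killing control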); conditions: HTB85 osteosarcoma cells, drug combinations, stronger effect = higher value
# [19] = MDA-MB-436 breast carcinoma cell growth inhibition, synergistic combos for chromothripsis tumors, BGB or cisplatin combos (AID 1671458; call rule not given here;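 further: cells exposed for 96 hours; 0% = vehicle DMSO and 100% = killing by high DMSO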); conditions: MDA-MB-436 breast carcinoma growth inhibition, drug combinations, stronger effect = higher value
# [20] = measured here: epithelial PC-3E GFP cell survival
# [21] = measured here: mesenchymal TEM4-18 mCherry cell survival
# [22] = stronger effect = lower value, cell number ratio, induced over uninduced
# [23] = measured here: relative caspase fold change +Dox/-Dox
# [24] = measured here: total cells with miR-34 induction, stronger effect = lower value
# [25] = measured here: total cells without miR-34 induction
# [26] = MELAS cybrid survival, CellTiter-Glo 48 h, stronger effect = higher value
# [27] = Rieske KO mouse fibroblast survival, CellTiter-Glo 72 h
# NAD(+) hydrolase SARM1 (Homo sapiens), sequence (Q6SZW1 whole entry, looked up): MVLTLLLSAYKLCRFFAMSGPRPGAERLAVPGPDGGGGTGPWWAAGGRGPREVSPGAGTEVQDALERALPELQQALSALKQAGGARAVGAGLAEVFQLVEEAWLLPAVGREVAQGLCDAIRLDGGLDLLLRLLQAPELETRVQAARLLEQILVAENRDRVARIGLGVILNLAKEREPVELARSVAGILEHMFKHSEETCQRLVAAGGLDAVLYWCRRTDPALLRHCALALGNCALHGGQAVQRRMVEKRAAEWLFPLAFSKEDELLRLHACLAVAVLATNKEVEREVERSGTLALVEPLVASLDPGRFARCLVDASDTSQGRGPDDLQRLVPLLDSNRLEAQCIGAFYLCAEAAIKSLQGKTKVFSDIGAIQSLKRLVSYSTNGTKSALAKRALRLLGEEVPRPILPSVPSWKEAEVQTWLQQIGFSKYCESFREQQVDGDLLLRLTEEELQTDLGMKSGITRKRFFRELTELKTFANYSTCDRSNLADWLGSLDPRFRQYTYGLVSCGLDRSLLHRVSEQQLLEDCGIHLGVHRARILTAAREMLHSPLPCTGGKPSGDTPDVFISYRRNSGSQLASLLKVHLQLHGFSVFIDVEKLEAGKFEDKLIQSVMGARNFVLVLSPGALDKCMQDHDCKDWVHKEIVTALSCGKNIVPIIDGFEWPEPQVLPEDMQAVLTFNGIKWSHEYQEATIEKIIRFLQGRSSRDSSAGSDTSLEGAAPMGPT
compound,measurement,setting,value
O=S(=O)(O)NC1CCCCC1,nuclear beta-catenin stimulation,[1]; at 10 µM,0.2% (inactive)
same,nuclear beta-catenin stimulation,"[1]; stimulation, at 2 µM",0.3%
same,insulin secretion stimulation,[2],-1.6% (inactive)
same,viability decrease,[3],-5.65% (inactive)
same,tube area decrease,[4],-18.4% (inactive)
same,GLP1 secretion stimulation,[5],-0.8% (inactive)
same,inhibition of viability,[6],-5.4% (inactive)
same,viability decrease (inhibition),[7],8.9% (inactive)
same,viability decrease (inhibition),[8],1.3% (inactive)
same,red/green cell ratio (normalised),[9],0.89 (inactive)
same,normalised cell number,[9]; [20],0.95
same,normalised cell number,[9]; [21],0.84
same,fold change,[10]; [22],0.883 (inactive) and 0.898 (inactive)
same,fold change,[10]; [23],0.921 and 0.472
same,cell count,[10]; [24],8650 and 7930
same,cell count,[10]; [25],9790 and 8830
same,z-score,[11]; [26],-0.205 (inactive)
same,z-score,[11]; [27],-0.173
same,remaining NAD,[12],10 nM (inactive)
O=C(Nc1ccccc1)OCC(CN1CCCCC1)OC(=O)Nc1ccccc1 (stereo unspecified),survival,[13],16 (inactive)
same,parasite load remaining,[14],59.3% (inactive) and 41.7% (inactive) and 36.2% (inactive)
same,viability,[14],79.1% and 91.5% and 107%
same,nuclear beta-catenin stimulation,[1]; at 10 µM,-0.9% (inactive)
same,nuclear beta-catenin stimulation,"[1]; stimulation, at 2 µM",-0.9%
same,insulin secretion stimulation,[2],14.9% (inactive)
same,viability decrease,[3],36.4% (inactive)
same,tube area decrease,[4],1.6% (inactive)
same,GLP1 secretion stimulation,[5],-0.5% (inactive)
same,inhibition of viability,[6],75.7% (active)
same,viability decrease (inhibition),[7],65.2% (active)
same,viability decrease (inhibition),[8],32.3% (inactive)
same,red/green cell ratio (normalised),[9],0.79 (inactive)
same,normalised cell number,[9]; [20],1.18
same,normalised cell number,[9]; [21],0.92
same,fold change,[10]; [22],0.99 (inactive) and 0.916 (inactive)
same,fold change,[10]; [23],1.08 and 5.69
same,cell count,[10]; [24],8030 and 11400
same,cell count,[10]; [25],8110 and 12500
same,z-score,[11]; [26],0.475 (inactive)
same,z-score,[11]; [27],-0.0131
same,remaining NAD,[12],10 nM (inactive)
Nc1ccc2cc3ccc(N)cc3nc2c1,nuclear beta-catenin stimulation,[1]; at 10 µM,164% (active)
same,nuclear beta-catenin stimulation,"[1]; stimulation, at 2 µM",9.1%
same,insulin secretion stimulation,[2],24% (active)
same,viability decrease,[3],42% (active)
same,tube area decrease,[4],-95.9% (inactive)
same,GLP1 secretion stimulation,[5],11.8% (inactive)
same,inhibition of viability,[6],104% (active)
same,viability decrease (inhibition),[7],106% (active)
same,viability decrease (inhibition),[8],45.9% (active)
same,red/green cell ratio (normalised),[9],0.58 (inactive)
same,normalised cell number,[9]; [20],0.74
same,normalised cell number,[9]; [21],0.43
same,fold change,[10]; [22],0.846 (inactive) and 0.958 (inactive)
same,fold change,[10]; [23],0.821 and 1.18
same,cell count,[10]; [24],1150 and 2160
same,cell count,[10]; [25],1360 and 2260
same,z-score,[11]; [26],2.13 (active)
same,z-score,[11]; [27],-2.97
same,remaining NAD,[12],10 nM (inactive)
same,inhibition,"[15]; at 0.5 µM, stronger effect = higher value",-32.2% (inactive)
same,inhibition,"[15]; measured here: combination with BGB IC20, at 0.005 µM",13.5%
same,inhibition,"[15]; measured here: combination with BGB IC40, at 0.005 µM",-11.3%
same,inhibition,"[15]; measured here: combination with BGB IC40, at 0.05 µM",22.5%
same,inhibition,"[15]; measured here: combination with cisplatin, at 0.5 µM, stronger effect = higher value",-47.3%
same,inhibition,"[15]; measured here: combination with cisplatin, at 5 µM, stronger effect = higher value",91.6%
same,inhibition,"[16]; BGB combo, at 5 µM",96.4%
same,inhibition,[16]; at 0.5 µM,-6.06% (inactive)
same,inhibition,"[16]; cisplatin combo, at 5 µM",99.6%
same,inhibition,"[16]; measured here: with BGB IC20 combination, at 0.5 µM",5.24%
same,inhibition,"[16]; measured here: with cisplatin IC20 combination, at 0.5 µM",-17.9%
same,inhibition,"[16]; single agent, at 5 µM",97.6%
same,inhibition,"[17]; BGB IC20 combo, at 0.005 µM",-22.1%
same,inhibition,"[17]; BGB IC40 combo, at 0.005 µM",-20.5%
same,inhibition,"[17]; BGB IC40 combo, at 0.05 µM",98.8%
same,inhibition,[17]; at 0.5 µM,-20.2% (inactive)
same,inhibition,"[17]; cisplatin combo, at 0.05 µM",98.8%
same,inhibition,"[17]; cisplatin combo, at 0.5 µM",-22.1%
same,inhibition,"[17]; cisplatin combo, at 5 µM",-11.1%
same,inhibition,"[17]; measured here: 5 uM single agent, at 5 µM",-9.35%
same,inhibition,[18]; at 0.5 µM,-33.1% (inactive)
same,inhibition,"[18]; measured here: with BGB IC20, at 0.5 µM",-40.6%
same,inhibition,"[18]; measured here: with BGB IC20, at 5 µM",79.3%
same,inhibition,"[18]; measured here: with cisplatin IC20, at 0.5 µM",-43.3%
same,inhibition,"[18]; measured here: with cisplatin IC20, at 5 µM",99.3%
same,inhibition,"[18]; single agent, at 5 µM",84.4%
same,inhibition,[19]; at 0.5 µM,7.24% (inactive)
same,inhibition,"[19]; measured here: BGB combination, at 0.5 µM",-0.519%
same,inhibition,"[19]; measured here: BGB combination, at 5 µM",92.2%
same,inhibition,"[19]; measured here: cisplatin combination, at 0.5 µM",-19.4%
same,inhibition,"[19]; measured here: cisplatin combination, at 5 µM",97.5%
